Compound activity: PubChem, National Center for Advancing Translational Sciences (NCATS)
Hits are enriched below; roughly 7.5% of the tested compounds scored in any of these assays.
B2AR arrestin: beta2AR (human) beta-arrestin recruitment activity; P07550; beta-arrestin recruitment to beta2AR, cell-based reporter; Potency, µM (series often up to 46.1 µM), without a hit: at the highest dose activation, hits mostly activators; 330,000 compounds, 0.02% hits;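 note: potency is the fitted concentration of half-maximal effect; 0% = DMSO controls and full agonism = EC100 isoproterenol or metaproterenol; nearly all actives have a fitted effect of over 65% in size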
RORg inh: blocks mouse ROR gamma transcriptional activity; AID 2551; P51450; 310,000 compounds, 5.4% hits; Drosophila S2 Gal4-RORgamma UAS-luciferase reporter, 20 h; Potency, µM (top dose mostly 53.6 µM), for the others: at the highest dose activity change, negative = inhibition, most hits filed as inhibitors; note: potency is the fitted concentration of half-maximal effect; nearly all actives have a fitted effect of over 60% in size
Target sequence (P51450 whole entry, looked up, the tested form may be a part): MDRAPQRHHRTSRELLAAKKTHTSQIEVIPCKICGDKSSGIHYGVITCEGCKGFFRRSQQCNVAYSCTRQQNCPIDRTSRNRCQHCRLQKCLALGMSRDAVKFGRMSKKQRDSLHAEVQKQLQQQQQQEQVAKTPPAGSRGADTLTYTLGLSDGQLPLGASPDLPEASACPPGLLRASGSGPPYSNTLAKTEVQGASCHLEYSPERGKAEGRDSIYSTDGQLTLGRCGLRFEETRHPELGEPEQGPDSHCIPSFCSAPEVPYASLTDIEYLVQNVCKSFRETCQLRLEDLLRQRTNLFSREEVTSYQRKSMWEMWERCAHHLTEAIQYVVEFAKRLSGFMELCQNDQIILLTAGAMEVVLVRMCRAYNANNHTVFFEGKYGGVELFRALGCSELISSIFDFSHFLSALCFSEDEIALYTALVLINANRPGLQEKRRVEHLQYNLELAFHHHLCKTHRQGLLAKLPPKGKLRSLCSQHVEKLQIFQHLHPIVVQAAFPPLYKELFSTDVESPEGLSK
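Luminescence from a UAS-regulated Photinus luciferase reporter in stably transfected Drosophila Schneider cells is measured; decreased signal marks ROR gamma inhibition. Fusion expression is induced by 700 uM copper sulfate for 20 hr.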
ELG1 repair inh: inhibitors of ELG1-dependent DNA repair in HEK293T cells. HEK293T ELG1-luciferase reporter, luminescence, 16 h; DNA damage induced by 5-fluorouridine. Potency, µM (titrated, usually from 46.1 µM), without a hit: at the top dose activity change, negative = inhibition, actives largely listed as inhibitors. 330,000 compounds, 2.3% hits; note: potency is the fitted concentration of half-maximal effect; nearly all actives have a fitted effect of over 55% in size
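5-Fluorouridine DNA damage + compound/DMSO, 2,000 cells/well, 16 h, 37 °C/5% CO2. ONE-Glo, 30 min RT, luminescence. Readout = decrease in reporter signal.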
TSHR antagonist: antagonists of human thyroid stimulating hormone receptor. TSHR-expressing cells, TSH-stimulated cAMP HTRF, 2 h; stronger effect = lower value. P16473. 330,000 compounds, 0.2% hits. AID 504810. activity change, negative = inhibition, % at 11.5 µM;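 active = activity change below a set negative limit, meaning inhibition stronger than a set level, cut at about -70% in these data; inconclusive = activity change between two set negative limits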
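TSHR-expressing cells, 200/well, pre-treated with compound, then stimulated with EC80 TSH (4nM final) for 2 hours at 37 deg C. cAMP measured by competitive HTRF: anti-cAMP cryptate antibody in lysis buffer plus cAMP-d2, read after 30 minutes at room temperature.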
VP16 counter: counter-screen for ROR gamma inhibitors: Gal4-VP16 reporter; Potency, µM (highest dose often 53.6 µM), for the others: top-dose activity, negative = inhibition, actives largely listed as inhibitors; 310,000 compounds, 3.5% hits; Drosophila S2 Gal4-VP16 UAS-luciferase, luminescence, 20 h; AID 2546;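 note: Gal4-VP16 expression switched on by copper sulfate through the metallothionein promoter; potency is the fitted concentration of half-maximal effect; nearly all actives have a fitted effect of over 50% in size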
Active calls of the source: *; ? = inconclusive; / = no result given; [ ] = dose if it differs, or a comment. Unless noted, calls come from the whole dose curve; as a rule, active = well fitted curve in the direction sought with a large enough effect; inconclusive = small, poorly fitted or top-dose-only effect, or another doubt; inactive = no such curve, though single readings can be large; an effect the other way counts as inactive or inconclusive. Unless noted, % is set by controls: 0 for no effect and ±100 for the full control effect.

SMILES	B2AR arrestin	RORg inh	ELG1 repair inh	TSHR antagonist	VP16 counter
CC(Sc1n[nH]c(N)n1)C(=O)Nc1cccc2ccccc12 (stereo unspecified)	0%	/	12%	2	/
COCOc1c2c(c(OCOC)c3c(OCOC)cccc13)/C(=N/N[S+](=O)([O-])c1ccc(C)cc1)C1=C2CCCC1	/	-13%	/	/	1%
CC1=NN(C(N)=S)C(=O)C1N=Nc1ccc(C)cc1C (stereo unspecified)	1%	0.5µM*	?	-17	1.1µM*
CCc1ccc(C(=O)C(C)CN2CCCCC2)cc1 (stereo unspecified)	/	-1%	/	/	5%
O=C(Nc1ccccc1)N1CCCC2(CCN(C(=O)c3ccco3)CC2)C1	/	40%	/	/	-1%
CCOC(=O)C(CCCOc1ccc(C(C)CC)cc1)C(=O)OCC (stereo unspecified)	0%	2.8µM*	-17%	-9	?
COCC(C)OC(=O)c1c(N)n(-c2ccc(OC)c(OC)c2)c2nc3ccccc3nc12 (stereo unspecified)	-1%	0%	-9%	2	-1%
CCc1ccc(/C=N/NC(=O)c2c[nH]c3ccccc23)s1	4%	11µM*	?	-5	-27%
Cc1cc(Nc2ccc(Cl)cc2)n2ncnc2n1	0%	-3%	12%	-14	5%
Cc1cccc(/C=N/NC(=O)Cc2ccc(Cl)cc2)c1O	-1%	1.1µM*	?	-5	1µM*
CCOc1ccc(C(=O)NC(=S)NC2CCCC2)cc1[N+](=O)[O-]	0%	5µM*	-28%	-2	16µM*
CC1=NN(C(=O)CSCc2ccccc2)C(O)(c2ccc(F)cc2)C1 (stereo unspecified)	0%	7.1µM*	-20%	-11	?
Cc1cc(/C=C2/C(=O)NN(c3ccccc3)C2=O)c(C)n1-c1ccc(O)cc1	-1%	14µM*	?	-22	4µM*
Cc1nc(SC2CCOC2=O)c2c(C)c(C)sc2n1 (stereo unspecified)	0%	11µM*	-7%	6	16µM*
Cc1ccc(C)c2[nH]c(=O)c(CN(Cc3ccco3)C(=O)Nc3ccccc3)cc12	0%	3%	5.2µM*	-2	3%
COc1ccc(C(=O)NC(=S)N2CCCC2)cc1	0%	-21%	3%	3	-12%
Cc1cc(C)cc(OCC(=O)OCc2cc([N+](=O)[O-])cc3c2OCOC3)c1	-1%	/	12%	-16	/
C/C(=N\NC(=S)NCc1ccccc1)c1cccc(Br)c1	0%	?	-19%	9	2%
O=C(COC(=O)CNC(=O)c1ccc(-c2ccccc2)cc1)NCc1ccco1	1%	9%	?	-11	-9%
Cc1ccc(CN2C(=O)N/C(=C\c3ccc(N4CCOCC4)cc3)C2=O)cc1	-2%	-73%	?	-12	11µM*
C/C(=N\NC(=O)CN1CCCCC1)c1ccccc1O	0%	3.5µM*	?	-2	16µM*
CCOC(=O)c1cnc(-n2cc(C)cn2)nc1NCc1ccc2c(c1)OCO2	0%	13µM*	?	0	?
CCC(=O)NC1=C(Nc2ccc(N)cc2)C(=O)c2ccccc2C1=O	0%	13µM*	?	-21	?
C=C1C=CS(=O)(=O)N(C(CC(C)C)C(=O)OC)C1 (stereo unspecified)	/	-5%	/	/	-7%
COc1ccccc1-c1n[nH]c(=S)n1-c1ccccc1	0%	11µM*	9%	14	?
SMILES	B2AR arrestin	RORg inh	ELG1 repair inh	TSHR antagonist	VP16 counter
Cc1n[nH]c(=O)c2c(NC(=O)CSc3nn(-c4ccccc4)c(=S)s3)oc(C)c12	0%	/	0%	7	/
Cc1noc(C)c1COC(=O)CCCc1nc2ccccc2s1	0%	?	6%	-16	7.9µM*
CCn1ccnc1CN1CCc2c([nH]c3ccccc23)C1C(C)(C)C (stereo unspecified)	-1%	4.5µM*	-14%	1	?
Cc1ccsc1/C=N/Nc1nc2ccccc2s1	0%	0.56µM*	?	-2	0.89µM*
Cc1ccc(OCC(=O)N(C)C2CCCCC2)c([N+](=O)[O-])n1	0%	/	5%	2	/
COc1cccc(C2NC(=S)NC3=C2CCc2ccccc23)c1 (stereo unspecified)	-1%	-155%	8%	-17	0.28µM*
COc1ccc(NC(=O)CN2CCC(C(=O)c3ccc(C)cc3)CC2)c(OC)c1	0%	?	?	-1	-4%
Cc1ncsc1CCOC(=O)c1ccc(N2CCOCC2)c([N+](=O)[O-])c1	1%	?	?	-14	4µM*
O=C(NNC(=O)c1ccc([N+](=O)[O-])o1)c1ccccc1	1%	11µM*	-18%	28	18µM*
Fc1ccccc1NC(=S)NCCc1cccc(Cl)c1	-1%	7.1µM*	?	-5	10µM*
COC(=O)CC1Oc2cc3oc4c(c3cc2O1)C(=O)CC(C)(C)C4 (stereo unspecified)	/	5µM*	/	/	?
COc1cc(C(=O)NC(=S)Nc2ccc(Cc3ccncc3)cc2)cc(OC)c1OC	3%	0%	13µM*	-1	-18%
Nc1ccc(S(=O)(=O)Nc2cccc3cccnc23)cc1	/	4µM*	/	/	11µM*
CC1=CC(=O)O[C@@H]1[C@@]1(C)C[C@H]2OC(=O)C[C@H]3[C@@H](C)C(=O)C(O)=C1[C@@]23CO	0%	/	18µM*	5	/
Cc1ccc(C(=O)OCC(=O)NC2CCCCC2)cc1S(=O)(=O)N1CCCCC1	0%	/	10%	2	/
CC(C)C[C@H](NC(=O)c1[nH]cnc1C(=O)N[C@@H](Cc1ccccc1)C(=O)OC(C)(C)C)C(=O)OCc1ccccc1	0%	7.9µM*	16%	-4	?
CC(C)C(=O)Nc1cccc(NC(=S)NC(=O)c2ccc(Cl)cc2)c1	4%	6.3µM*	2%	-7	?
Cc1cccc(N(C)S(=O)(=O)c2nnc(NC(=O)C3CCCCC3)s2)c1	0%	/	/	-6	/
COCCCn1c(=S)[nH]c2ncccc2c1=O	-1%	11µM*	15%	-2	-25%
O=C(NCCc1ccccn1)c1cc(-c2cccc3ccccc23)nc2ccccc12	0%	?	23µM*	-5	?
Brc1cccc(CNc2nc3ccccc3n2CCN2CCCCC2)c1	0%	4.5µM*	?	-2	-20%
